The text below walks through data of PubChem BioAssay (NCI).

SMILES strings stand for the structures. About 83,000 compounds went through this panel and 20% of them were active in at least one assay; those are over-represented in the sample as a whole.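 For each line, cells grew in 96-well plates with the test compound present at a single concentration for 48 hours.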 A number with no mark means an inactive call. Calls of active or inactive are those of the source. How the source made its calls: active means growth percent below 10; inactive means the rest.

Assay in all cases: NCI-60 one-dose screen, 48 h (100 = growth as untreated, 0 = no growth, -100 = all killed)
Common to all, as to settings: 10 µM unless noted

The test system of experiment [1] is HCT-15 colon.
For experiment [2], the system named is HT29 colon.
Experiment [3] deals with SNB-75 CNS.
For experiment [4], the system named is SNB-19 CNS.
Experiment [5] concerns U251 CNS.
For experiment [6], the system named is PC-3 prostate.
For experiment [7], the system named is SK-MEL-5 melanoma.
Experiment [8] has as its system UACC-62 melanoma.
Experiment [9] deals with LOX IMVI melanoma.
Experiment [10] has as its system SK-MEL-2 melanoma.
For experiment [11], the system named is EKVX NSCLC.
In experiment [12] the test system is SN12C renal.
For experiment [13], the system named is UO-31 renal.
The subject of experiment [14] is TK-10 renal.
For experiment [15], the system named is ACHN renal.
The test system of experiment [16] is CAKI-1 renal.
Experiment [17] deals with A498 renal.
Experiment [18] relates to CCRF-CEM leukemia.
Experiment [19] relates to MOLT-4 leukemia.
Experiment [20] concerns SK-MEL-28 melanoma.

Take `CC(C)C1C2=C(NCCN1C(=O)c1ccncc1)C(C)(C)N(Cc1ccccc1)C2=O` (configuration not stated): the growth in experiment [1] was 103%; in experiment [2], 92.8%; in [3], 81.7%; in experiment [4], 101%; in experiment [5], 100%; in [6], 96.1%. Besides, the growth is 105% in experiment [7]; 95.6% in [8]; 95.5% in [9]; 97.4% in experiment [10]; 99.1% in experiment [11]; 93.3% in [12]. Besides, the growth was 83.2% in [13]; 89.9% in experiment [14]; 105% in [15]; 94.4% in experiment [16]; 113% in experiment [17]; 108% in [18]. For the same molecule, the growth in [19] is 84%.

On to `CCOC(=O)c1cn2ncnc(Oc3ccc(NC(=O)NC4CC4)c(Cl)c3)c2c1C`, for which the growth in experiment [1] is 81.7%; in [2] it was 95.1%; in [3] it was 83.8%; in experiment [4] it was 89%; in experiment [5] it was 80.7%; in experiment [6] it was 89.2%. Also, the growth is 88.7% in [7]; 77.8% in experiment [8]; 85.4% in [9]; 110% in experiment [10]; 89.8% in [11]; 79.9% in [12]. For the same molecule, the growth in [13] is 65.3%; in [14] it was 113%; in [15], 96.4%; in [16] it was 101%; in [17], -0.592% (active); in experiment [18], 89.2%. Besides, the growth in [19] is 88.8%.

Take `Nc1c(Cl)cc(/C=C2\C=Cc3ccccc32)cc1Cl`: the growth is 100% in experiment [1]; 97.6% in experiment [2]; 86.1% in experiment [3]; 114% in experiment [4]; 108% in [5]; 90.6% in [6]. The growth was 105% in [7]; 106% in [8]; 89.7% in experiment [9]; 120% in [10]; 94.2% in experiment [11]; 113% in experiment [12]. The growth in [13] was 95.7%; in experiment [14], 107%; in experiment [15] it was 101%; in experiment [16], 110%; in experiment [17], 97.6%; in experiment [18], 106%. The growth in experiment [19] was 98.7%.

In the case of `Nc1nc(N)c2c(n1)NC(c1cccc(Nc3ccnc4cc(C(F)(F)F)ccc34)c1)CC(c1ccc3c(c1)OCO3)=N2` (configuration not stated), the growth in experiment [1] is 37.4%; in [2], 23.8%; in experiment [3], 78.7%; in experiment [4] it was 76.5%; in [5] it was 56.4%; in experiment [6] it was 48.5%. The growth in experiment [7] was 66.4%; in experiment [8], 90.6%; in experiment [9], 65.7%; in experiment [10], 61.6%; in experiment [11] it was 76.7%; in [12], 81.6%. In addition, the growth is 69.2% in experiment [13]; 90.1% in experiment [14]; 102% in [15]; 59.6% in [16]; 87.9% in [17]; 29% in experiment [19].

Take `O=C(/C=C/c1ccccc1)c1cccc2ccccc12`: the growth in experiment [1] is 26.5%; in [2], 3.24% (active); in [3] it was 17.4%; in experiment [4], 56.7%; in [5], 29.6%; in [6], 45.2%. Further, the growth was 59.2% in experiment [7]; 36.1% in experiment [8]; 57.8% in experiment [9]; 68.3% in experiment [20]; 5.16% (active) in [10]; 46.3% in experiment [12]. The growth is 46.9% in [13]; 43.1% in experiment [15]; 40.7% in [16]; 50.1% in [17]; 3.83% (active) in experiment [18]; 6.46% (active) in experiment [19].

Turning to `O=C(Cn1nc(-c2cccc3ccccc23)ccc1=O)NCc1cccc(Cl)c1`, the growth in experiment [1] was 28.9% [50 µM]; in experiment [2], 43% [50 µM]; in experiment [3], 74.3% [50 µM]; in [4], 45.3% [50 µM]; in [5], 35% [50 µM]; in experiment [6] it was 19.6% [50 µM]. Besides, the growth in [7] was 5.82% [50 µM] (active); in experiment [8] it was 35.2% [50 µM]; in experiment [9], 28.6% [50 µM]; in experiment [10], 59.2% [50 µM]; in experiment [11], 21% [50 µM]; in [12] it was 46.4% [50 µM]. In addition, the growth was 15.3% [50 µM] in experiment [13]; 40.7% [50 µM] in experiment [14]; 28.9% [50 µM] in experiment [15]; 40.2% [50 µM] in [16]; 26.8% [50 µM] in experiment [17]; 20.5% [50 µM] in experiment [19].

Consider `COC(=O)/C(CCC=C(C)C)=C1\[C@@H](OC(C)=O)C[C@@]2(C)[C@H]1C/C(=N/O)[C@H]1[C@@]3(C)CC/C(=N\O)[C@@H](C)[C@@H]3CC[C@@]12C`, for which the growth in experiment [1] is 88.4%; in [2], 107%; in experiment [3], 86.9%; in [4] it was 88.9%; in [5], 91.5%; in [6], 70.9%. Further, the growth in experiment [7] is 98.9%; in experiment [8], 93.7%; in experiment [9] it was 78.1%; in [20], 111%; in experiment [10], 96.7%; in experiment [13] it was 77.5%. The growth in experiment [14] was 119%; in experiment [15], 102%; in [16] it was 76.1%; in experiment [17], 111%; in [18], 87.3%; in [19] it was 72.1%.

As to `Cc1ccc(S(=O)(=O)OC[C@]23CCC(C)(C)C[C@H]2C2=CC[C@@H]4[C@@]5(C)CCCNC(C)(C)[C@@H]5CC[C@@]4(C)[C@]2(C)CC3)cc1`, the growth is -50.9% (active) in experiment [1]; -59.3% (active) in experiment [2]; 86.4% in experiment [3]; 85.7% in experiment [4]; -81.1% (active) in [5]; 53.9% in experiment [6]. The growth in [7] is 91.5%; in [8], 89.7%; in [9], -87.7% (active); in experiment [20], 99.8%; in experiment [10], 102%; in experiment [12], 46.4%. Also, the growth in experiment [13] was 60.2%; in experiment [15] it was 48.6%; in experiment [16], 41.9%; in experiment [17], 95.4%; in experiment [18], 34.5%; in experiment [19], 12.9%.
